# Assay outcomes (PubChem)
# Only some compounds are listed: those with a hit (about 10% of all), similar ones and a draw of the others.
# VP16 counter: inhibits Gal4-VP16 luciferase reporter, ROR gamma counter-screen | Drosophila S2 Gal4-VP16 UAS-luciferase, luminescence, 20 h | Potency, µM (doses to about 53.6 µM), usual class: inhibitors | 310,000 tested, 3.5% active | AID 2546;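 note: Gal4-VP16 expression switched on by copper sulfate through the metallothionein promoter; nearly all actives have a fitted effect of over 50% in size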
# SW480 rereplic: DNA re-replication induction in SW480 cells; SW480 DNA re-replication, Hoechst DNA content imaging, 48 h; Potency, µM (titrated, usually from 46.1 µM), actives largely listed as activators; 340,000 tested, 1.8% active; AID 624297; note: nearly all actives have a fitted effect of over 55% in size
#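 250 cells/well; 23 nL cpd via pin tool; 48 hr, 37 C, 5% CO2; Hoechst 40 min; imager read of total nuclear intensity, ex 405/em 500-530 nm.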
# MCF10A rerep: induces DNA re-replication in MCF 10a normal breast cells; 350,000 tested, 2.9% active; MCF 10A DNA re-replication, Hoechst nuclear intensity, 48 h; Potency, µM (doses to about 46.1 µM), usual class: activators; AID 624296; note: nearly all actives have a fitted effect of over 50% in size
# RORgamma inh: ROR gamma (mouse) transcription inhibition; P51450; Drosophila S2 Gal4-RORgamma UAS-luciferase reporter, 20 h; Potency, µM (series often up to 53.6 µM), hits mostly inhibitors; 310,000 tested, 5.4% active; AID 2551; note: nearly all actives have a fitted effect of over 60% in size
# Target sequence (P51450 whole entry, looked up, the tested form may be a part): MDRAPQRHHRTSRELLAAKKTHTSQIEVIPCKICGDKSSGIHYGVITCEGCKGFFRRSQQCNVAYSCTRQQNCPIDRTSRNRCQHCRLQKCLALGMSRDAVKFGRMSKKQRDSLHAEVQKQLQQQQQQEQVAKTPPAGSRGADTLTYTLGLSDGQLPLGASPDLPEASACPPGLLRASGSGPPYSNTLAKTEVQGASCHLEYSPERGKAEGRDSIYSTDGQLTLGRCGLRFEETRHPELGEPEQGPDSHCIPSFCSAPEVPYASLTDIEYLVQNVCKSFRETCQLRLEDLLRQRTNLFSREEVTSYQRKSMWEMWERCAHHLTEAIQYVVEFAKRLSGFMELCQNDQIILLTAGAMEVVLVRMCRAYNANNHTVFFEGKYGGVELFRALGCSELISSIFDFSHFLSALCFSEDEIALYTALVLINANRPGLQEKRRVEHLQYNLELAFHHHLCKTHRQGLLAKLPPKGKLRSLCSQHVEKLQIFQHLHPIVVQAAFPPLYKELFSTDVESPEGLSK
#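 A Gal4/UAS one-hybrid system in insect cells: metallothionein-promoter Gal4–ROR gamma fusion plus Photinus luciferase reporter. Copper sulfate 700 uM final, 20 hr ambient incubation, luminescent detection after 10 min with reagent.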
# ELG1 DNA repair: inhibitors of ELG1-dependent DNA repair in HEK293T cells; AID 504467; 330,000 tested, 2.3% active; Potency, µM (top dose mostly 46.1 µM), actives largely listed as inhibitors; HEK293T ELG1-luciferase reporter, luminescence, 16 h; DNA damage induced by 5-fluorouridine; note: nearly all actives have a fitted effect of over 55% in size
#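 Step one: seed 2,000 cells per well. Step two: pin-transfer compound or DMSO alongside 5-fluorouridine. Step three: incubate 16 hr, 37 °C, 5% CO2. Step four: add ONE-Glo, wait 30 min, read luminescence.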
# Hits are given with their value; n = inactive; u = inconclusive; x = no result given; [ ] = dose if it differs, or a comment. Calls come from the whole dose curve; as a rule, active = well fitted curve in the direction sought with a large enough effect; inconclusive = small, poorly fitted or top-dose-only effect, or another doubt; inactive = no such curve, though single readings can be large; an effect the other way counts as inactive or inconclusive.
SMILES,VP16 counter,SW480 rereplic,MCF10A rerep,RORgamma inh,ELG1 DNA repair
CC(C)(C)c1ccc(C(=O)N2CCC(=O)N(C(COCc3ccccc3)Cc3ccccc3)CC2)cc1 (stereo unspecified),14µM,u,21µM,n,u
CS(=O)(=O)c1ccc(C(=O)OCC(=O)NC23CC4CC(CC(C4)C2)C3)cc1[N+](=O)[O-],u,u,4.1µM,11µM,n
O=C(C1CCCN(S(=O)(=O)Cc2ccccc2)C1)N1CCc2ccccc21 (stereo unspecified),n,n,u,n,25.9µM
Clc1cccc(C2CCN(Cc3nc(CC4CC4)no3)C2)c1 (stereo unspecified),n,n,n,n,u
COc1ccc(-c2csc3ncnc(N4CCN(c5cccc(Cl)c5)CC4)c23)cc1,n,u,u,n,u
CCN(CC(=O)Nc1ccc(NC(C)=O)cc1)C(=O)c1cc2c(s1)CCCCC2,x,n,n,x,u
COc1ccc(C(=O)NC(=S)Nc2ccc(N3CCOCC3)c(Cl)c2)cc1[N+](=O)[O-],u,n,n,u,13µM
Oc1ccc(CN2CCC(Cc3ccccc3)CC2)c2cccnc12,4.5µM,2.9µM,u,2.2µM,n
O=C(NCCC1CCCCN1S(=O)(=O)c1ccc(F)cc1)C(=O)Nc1ccccc1 (stereo unspecified),x,n,n,x,n
CC(C)C1NC(=S)N(C2CCCCC2)C1=O (stereo unspecified),u,n,n,6.3µM,n
C/C(=N\NC(=O)CN1CCN(S(=O)(=O)c2ccc(C)cc2)CC1)c1ccncc1,n,n,n,n,n
O=C(CNC(=O)c1ccncc1)N/N=C/c1ccccc1[N+](=O)[O-],n,n,n,n,n
COc1cc(C(=O)NCCCN(C)C)ccc1OCC(=O)Nc1cccc(C(F)(F)F)c1,n,u,u,n,n
S=C1NC(c2ccccc2)=CC(c2ccccc2)N1 (stereo unspecified),11.2µM,n,u,3.55µM,n
COc1ccc(OC)c(NC(=O)c2nc(S(=O)(=O)Cc3ccccc3)ncc2Cl)c1,u,u,1.6µM,5µM,u
COC(=O)c1cc(NC(=O)Cc2ccc(OC)c(OC)c2)cc(C(=O)OC)c1,n,n[9.22 µM],u,n,u
COc1ccc(C(C(=O)NC2CCCCC2)N(C(=O)CCl)c2ccc(C)cc2)cc1 (stereo unspecified),n,2.6µM,n,n,u
O=C(COC(=O)c1nc(Cl)ccc1Cl)NC1CCS(=O)(=O)C1 (stereo unspecified),x,n,n,x,u
CNC(=S)NNC(=O)c1sc2cc(C(F)(F)F)cnc2c1-c1ccccn1,n,n,n,1.1µM,n
COc1cc(OC)cc(C(=O)N2CCN(C(=O)c3ccc(-c4ccccc4)cc3)CC2)c1,7.08µM,n,n,1.12µM,n
Cc1ccc(C(=O)OCn2ncc(Cl)c(Cl)c2=O)cc1,n,u,3.7µM,n,7.3µM
CN(C(=O)COC(=O)c1cccc(S(=O)(=O)N(C)c2ccccc2)c1)C1CCCCC1,x,n,n,x,u
CCN1CCN(CCOc2cccc(Oc3ccccc3)c2)CC1,n,u,u,n,n
COc1cc2ncnc(NCc3cccs3)c2cc1OC,n[10 µM],n,2.6µM,n,n
O=C(OCC(=O)N1CCCCC1)c1cc2ccccc2cc1O,n,n,n,n,u
SMILES,VP16 counter,SW480 rereplic,MCF10A rerep,RORgamma inh,ELG1 DNA repair
CC1CCN(Cc2c(C(=O)N/N=C/c3cc(Br)ccc3O)nnn2-c2nonc2N)CC1,7.1µM,u,n,3.5µM,2.6µM
CN(C)/N=C/C=C1\CCC/C(=C/c2cccs2)C1=O,u,u,23µM,n,u
Cc1ccc(-c2nc3ccccc3o2)cc1NC(=S)NC(=O)/C=C/c1ccco1,u,8.2µM,7.31µM,2µM,u
CON1C(=O)C(=O)N(OC)C(C)(C)C1C (stereo unspecified),n,n,u,n,n
Cc1c(O)ccc(/C=N/Nc2ncccc2[N+](=O)[O-])c1O,u,n,n,10µM,u
NS(=O)(=O)c1cccc(NC(=O)/C=C/c2cccs2)c1,n,n,n,n,u
Cc1cc(C)n(-c2nc(Nc3ccccc3)nc(-n3nc(C)cc3C)n2)n1,n,n,n,n,n
CN1CCN(NC(=S)NC2CCCC2)CC1,n,n,n,n,n
C=CCNC1=C2C[C@@H](C)C[C@H](OC)[C@H](O)[C@@H](C)/C=C(\C)[C@H](OC(N)=O)[C@@H](OC)/C=C/C=C(\C)C(=O)NC(=CC1=O)C2=O,n[10 µM],x,x,u,x
COc1ccc(C(=O)NNC2CC(=O)N(Cc3ccc(Cl)cc3)C2=O)cc1OC (stereo unspecified),7.1µM,n,n,u,n
CC(=O)Nc1nc2ccccc2n1Cc1ccc(Cl)cc1,1.6µM,u,n,1.1µM,13µM
Cc1ccc(NS(=O)(=O)c2ccc(C(=O)NC3CCN(Cc4ccccc4)CC3)cc2)cc1,x,18µM,n,x,u
CCOC(=O)c1c2c(n(Cc3ccccc3)c1C)C(=O)C(=O)c1ccccc1-2,x,4.1µM,3.3µM,x,x
CCCCCCCCCCCCCCCC(=O)OCC(COP(=O)(O)OCC[N+](C)(C)C)OC(=O)CCCCCCCCCCCCCCC (stereo unspecified),n,n,n,n,x
Cc1ccc(C)c(NC(=S)N(C)C)c1,n,u,n,n,n
COCCCn1cc(C(=O)c2cc(OC)ccc2OCC(=O)Nc2cc(C)on2)cc(C#N)c1=O,n,n[9.22 µM],n,n,n
CCOC(=O)C(C)Oc1cccc2c(=O)n(CC(=O)NCc3ccccc3)ccc12 (stereo unspecified),n,1.3µM,0.58µM,n,u
Cc1cc(OCc2nc(-c3ccncc3)no2)cc(C)c1Cl,n,n,n,n,n
CCOC(=O)C1(C)Oc2cccnc2NC1=O (stereo unspecified),n,n,n,n,n
CCOC(=O)C1CCCN(S(=O)(=O)Cc2ccccc2)C1 (stereo unspecified),n,n,n,n,n
COc1cccc(OCC(=O)N2CCCc3ccccc32)c1,n,n,n,n,n
C=CCNCC(=O)Nc1sc2c(c1C(=O)Nc1ccc(OC)cc1OC)CCC2,1.3µM,n,n,0.45µM,21µM
O=C(Nc1ccc(O)c(-c2nc3ccccc3s2)c1)C1=COCCO1,n,n,n,u,n
CCO[C@H]1OC(C(=O)N2CCN(Cc3ccc4c(c3)OCO4)CC2)=C[C@@H](c2cn(C(C)=O)c3ccccc23)[C@@H]1CCCO,n,n,n,n,10µM
COc1cccc(/C=C/c2nc(C#N)c(NCC(C)C)o2)c1,n,20.6µM,3.26µM,u,u
CCOC(=O)c1sc(NC(=S)NC(=O)c2ccccc2)c(C(=O)OCC)c1C,u,x,u,2.2µM,n
NC1=NC(=O)/C(=C/C=C/c2cccs2)S1,x,n,n,x,x
Cc1cccc(NC(=O)CNC(=O)COc2ccc(-c3ccc(C#N)cc3)cc2)c1C,n,n,n,n,n
CC(=O)c1c(C)n(-c2ccc(Br)cc2)c2ccc(O)cc12,n,n,u,n,n
